In the supplement of paper PMC4723716 one finds viability index data, which are given here for 68 compounds.

The subject of this assay is Plasmodium falciparum NF54 stage V gametocytes. As to the kind of experiment: viability index relative to DMSO control (fraction); higher = less gametocyte killing. The following applies: 2.5 µM, incubation time: 72 h. A digest of the protocol: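 In 1,536-well plates, 10 µl of serum-free medium holding P. falciparum NF54 stage V gametocytes (0.75% gametocytemia, 1.25% hematocrit) received compound at 2.5 µM for 72 hr at 37°C in low oxygen. After one to two hours with 3 µl of 2.5 µM MitoTracker Red CMXRos containing 0.13% saponin, red particles of 20–70 µm2 were counted in a single field per well. Viability index is reported as the particle count over the plate mean of wells treated with solvent only.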

[1] abbreviates: library set: Broad Institute DOS.
[2] abbreviates: library set: Broad Institute Blood Stage.

± gives the uncertainty stated by the source. The full ranking holds about 9,900 compounds; the median of “viability index relative to DMSO control” is about 1, and the lowest 2% start at about 0.85. The sample as a whole holds a higher share of the lowest values than the screen did.

`CO[C@H]1CC[C@@H]2CCOc3c(C#N)cccc3C(=O)N(C)C[C@@H](OC)[C@@H](C)C(=O)N(C)C[C@@H]1O2` yielded a viability index under setting [1] of 1 ± 0.023. Regarding `COCC(=O)Nc1ccc2c(c1)[C@@H]1C[C@@H](CC(=O)NCc3ccc4c(c3)OCO4)O[C@@H](CO)[C@@H]1O2`, the viability index under setting [1] amounted to 1.01 ± 0.047. On the same count and under the same terms, the figure for `C/C=C/c1ccc([C@H]2[C@@H](CO)N(CC3CCCC3)[C@H]2CNS(C)(=O)=O)cc1` is 1.03 ± 0.099; for `O=C(Cc1cccnc1)N1CC(=O)N2[C@H](C1)[C@@H](c1ccc(C#CC3CCCCC3)cc1)[C@@H]2CO` it is 0.985 ± 0.11; for `C[C@H]1CN([C@@H](C)CO)C(=O)c2cccc(NS(C)(=O)=O)c2O[C@@H]1CN(C)Cc1ccc(-c2ccccc2)cc1` it is 1 ± 0.078. Turning to `COc1cccc(-c2ccccc2[C@@H]2[C@H](C#N)N(C(=O)c3ccccn3)[C@H]2CO)c1`, the viability index under setting [1] was determined as 1.1 ± 0.072.

In turn, `COCc1cn([C@@H]2C[C@@H]3O[C@@H](CO)CC[C@@H]3O[C@@H]2CCc2ccc(-c3ccc(OC)cc3)cc2)nn1` displayed a viability index under setting [2] of 0.811 ± 0.063. Compound `COc1ccc(NC(=O)N(C)C[C@H]2Oc3c(NC(=O)Nc4ccccc4)cccc3C(=O)N([C@@H](C)CO)C[C@H]2C)cc1` returned a viability index under setting [2] of 0.724 ± 0.05. On to `CN(C)C(=O)c1cccc(-c2ccc3c(c2)[C@@H]2[C@@H](CCN2C(=O)Cc2ccccc2)[C@@H](CO)N3)c1`, for which, under setting [1], the viability index came to 1.04 ± 0.025. Regarding `CC(C)(C)[S@](=O)N1Cc2cc(C(=O)NCc3ccccc3F)nc(-c3cccc(-c4cncnc4)c3)c2[C@@H]1CCO`, the viability index under setting [1] came to 0.89 ± 0.056. The same measure, in the same setting: the figure for `Cc1noc(C)c1NC(=O)N(C)C[C@@H]1OCc2cn(nn2)CCCC(=O)N([C@H](C)CO)C[C@@H]1C` is 1.08 ± 0.1. Compound `COc1ccc(NC(=O)N(C)C[C@H]2Oc3c(NC(=O)CCCCCC(=O)Nc4ccccc4N)cccc3C(=O)N([C@H](C)CO)C[C@H]2C)cc1` had a viability index under setting [1] of 0.62 ± 0.082.

Consider `C[C@@H]1CCn2nncc2COC[C@H]2CCCN2C1=O`, for which the viability index under setting [1] was determined as 1.04 ± 0.058.

For the compound `CN(C)C(=O)c1cccc(-c2ccc3c(c2)[C@H]2[C@H](CCN2C(=O)Cc2ccccc2)[C@@H](CO)N3)c1`, under setting [1], the viability index came to 0.899 ± 0.042.

Compound `C[C@H]1CN([C@@H](C)CO)C(=O)c2cccc(NC(=O)C3CCOCC3)c2O[C@@H]1CN(C)C(=O)Nc1cccc2ccccc12` came in with a viability index under setting [1] of 1.03 ± 0.11. The compound `CCC(=O)N1[C@H](CO)[C@H]2c3ccccc3N(S(=O)(=O)c3ccc(F)cc3)C[C@H]21` had a viability index under setting [1] of 0.958 ± 0.067. Same read-out and setting: with `N#Cc1cccc(-c2ccc3c(c2)[C@H]2[C@H](CCN2S(=O)(=O)c2ccc(F)cc2)[C@H](CO)N3)c1` the figure was 1.09 ± 0.017; with `C[C@@H]1CCCCO[C@@H](CN(C)S(=O)(=O)c2ccc(F)cc2)[C@@H](C)CN([C@@H](C)CO)C(=O)c2cc(N(C)C)ccc2O1`, 0; with `COc1ccc2c3c([nH]c2c1)[C@@H](CO)N(Cc1cc(OC)cc(OC)c1)C[C@]31CN(C1)C(=O)Nc1c(C)noc1C`, 0.974 ± 0.12. In the case of `O=C(CN1CCOCC1)N1[C@H](CO)[C@H]2c3ccccc3NC[C@H]21`, under setting [1], the viability index was found to be 1 ± 0.088. Same read-out and setting: with `COc1ccc2c3c([C@@H](CO)N(Cc4nccs4)C[C@]33CCN(CC3)C(=O)CN(C)C)n(C)c2c1` the figure was 0.905 ± 0.039. On the same count and under the same terms, the figure for `COc1cccc(C#Cc2ccc([C@@H]3[C@@H](CO)N4C(=O)CN(C(=O)Cc5cccnc5)C[C@H]34)cc2)c1` is 1.01 ± 0.084. The same measure, in the same setting: with `Cc1cccc(S(=O)(=O)N2CC[C@@H]3[C@H]2c2cc(-c4ccccc4F)ccc2N[C@@H]3CO)c1` the figure was 0.926 ± 0.08. Under setting [1], `C[C@@H]1CCCCO[C@@H](CN(C)S(=O)(=O)c2cn(C)cn2)[C@H](C)CN([C@@H](C)CO)C(=O)c2cc(NC(=O)Nc3cccc4ccccc34)ccc2O1` gave a viability index of 1.02 ± 0.062. Under setting [2], `COc1ccccc1C#Cc1ccc([C@H]2[C@@H](CO)N(C(=O)C3CC3)[C@H]2C#N)cc1` returned a viability index of 0.849 ± 0.047.

In the case of `CN1C(=O)c2cc(NC(=O)c3ccc(F)c(F)c3)ccc2OC[C@H]2O[C@@H](CC(=O)N3CCCCC3)CC[C@H]21`, the viability index under setting [1] is 1.1 ± 0.0047.

In turn, `O=C(C[C@H]1C=C[C@@H](NC(=O)c2ccncc2)[C@H](CO)O1)NCC1CC1` registered a viability index under setting [1] of 1.029 ± 0.0019. In turn, `CC(C)C(=O)Nc1ccc2c(c1)C(=O)N(C)[C@H]1CC[C@@H](CC(=O)NCCc3ccccc3)O[C@@H]1CO2` gave a viability index under setting [1] of 1.03 ± 0.06. The same measure, in the same setting: the figure for `N#C[C@@H]1[C@@H](c2ccc(-c3cccc(F)c3)cc2)[C@H](CO)N1C(=O)NC1CCCC1` is 0.935 ± 0.064. On the same count and under the same terms, the figure for `COc1ccc(S(=O)(=O)N(C)C[C@H]2OCCCC[C@H](C)Oc3ccc(NC(=O)Cc4ccccc4)cc3C(=O)N([C@@H](C)CO)C[C@H]2C)cc1` is 0.791 ± 0.031. Same read-out and setting: the figure for `COc1ccc2c3c([nH]c2c1)[C@H](CO)N(Cc1ccc(Cl)cc1)C[C@]31CN(C1)S(C)(=O)=O` is 0.931 ± 0.066.

In the case of `CCCC(=O)N1C[C@]2(CN(Cc3nccs3)C2)c2c([nH]c3cc(OC)ccc23)[C@@H]1CO`, the viability index under setting [1] was 1 ± 0.024. On the same count and under the same terms, the figure for `COc1ccc2c3c([nH]c2c1)[C@H](CO)N(C[C@]31CCN(CC1)C(=O)Nc1ccccc1)S(C)(=O)=O` is 0.121 ± 0.0032; for `Cc1ccc(S(=O)(=O)Nc2ccc3c(c2)C(=O)N(C)[C@@H]2CC[C@H](CC(=O)NCCc4ccncc4)O[C@H]2CO3)cc1` it is 1.04 ± 0.026.

As for `COc1ccc2c3c([nH]c2c1)[C@@H](CO)N(C[C@]31CCN(CC2CCCCC2)CC1)C(=O)CN(C)C`, the viability index under setting [2] was 0.807 ± 0.026.

In turn, `O=C(Nc1ccccc1F)N1CCCCN2[C@H](CO)[C@@H](c3ccc(/C=C/c4ccccc4)cc3)[C@H]2C1` returned a viability index under setting [1] of 0.859 ± 0.037.

On to `C/C=C/c1ccc([C@H]2[C@@H](CNC(=O)CC3CC3)N(C(=O)CC)[C@H]2CO)cc1`, for which the viability index under setting [1] is 1.05 ± 0.054. Still for that read-out and setting: the figure for `COc1ccc(C(=O)Nc2ccc3c(c2)C(=O)N(C)[C@@H]2CC[C@@H](CC(=O)NCC4CC4)O[C@@H]2CO3)cc1` is 1.03 ± 0.11; for `CN(C)CC(=O)N1[C@H](C#N)[C@@H](c2ccc(C#CC3CCCCC3)cc2)[C@H]1CO` it is 1.05 ± 0.039. The same measure, in the same setting: with `Cc1ccccc1-c1ccc([C@@H]2[C@@H]3CN(Cc4cocn4)C[C@H]2N3)cc1` the figure was 0.949 ± 0.05; with `N#C[C@@H]1[C@@H](c2ccccc2-c2ccccc2)[C@H](CO)N1C(=O)Cc1ccncc1`, 1.1 ± 0.2; with `CC(C)CC#Cc1ccc([C@H]2[C@@H](CO)N3CCCCN(C(=O)Nc4ccccc4)C[C@H]23)cc1`, 0.782 ± 0.084. Under setting [1], `COc1ccc2c3c([C@H](CO)N(C[C@]33CCN(CC3)C(=O)Nc3cccc(F)c3)C(=O)CN3CCOCC3)n(C)c2c1` had a viability index of 0.941 ± 0.018. Under setting [1], `O=C(Nc1ccccc1F)N1CCCCN2[C@H](CO)[C@@H](c3ccc(/C=C/c4ccccc4)cc3)[C@@H]2C1` returned a viability index of 0.961 ± 0.019. Still for that read-out and setting: the figure for `COc1ccc2c3c([nH]c2c1)[C@H](CO)N(C[C@]31CCN(CC1)C(=O)Cc1cccnc1)S(=O)(=O)c1ccc(C)cc1` is 0.75 ± 0.079. Compound `COCc1cn(CC[C@@H]2CC[C@H](NC(=O)Nc3c(C)noc3C)[C@H](CO)O2)nn1` yielded a viability index under setting [1] of 0.951 ± 0.12. Still for that read-out and setting: the figure for `CO[C@H]1CN(C)C(=O)c2cc(NC(=O)c3cnccn3)ccc2OC[C@H](C)NC[C@H]1C` is 1.09 ± 0.041. The same measure, in the same setting: with `C[C@H](CO)N1C[C@H](C)[C@H](CN(C)Cc2ccc3c(c2)OCO3)Oc2ncc(-c3cccc(C(F)(F)F)c3)cc2C1=O` the figure was 0.976 ± 0.025; with `COCC(=O)N1CC[C@@]2(CC1)CN([C@@H](CO)c1[nH]c3cc(OC)ccc3c21)S(C)(=O)=O`, 1.09 ± 0.06; with `COCC(=O)N1C[C@@]2(C1)CN([C@H](CO)c1[nH]c3cc(OC)ccc3c21)C(=O)Nc1ccccc1F`, 1.03 ± 0.071. On the same count and under the same terms, with `CCCC#Cc1ccc2c(c1)O[C@H](CN(C)Cc1ccccn1)[C@H](C)CN([C@@H](C)CO)S2(=O)=O` the figure was 0.847 ± 0.015; with `O=S(=O)(c1ccccc1)N1CCCCN2[C@H](CO)[C@H](c3ccc(C#CC4CCCC4)cc3)[C@H]2C1`, 0.8253 ± 0.0077. Under setting [1], `Cc1noc(C)c1NC(=O)N(C)C[C@H]1Oc2ccc(NC(=O)Cc3cn(C)c4ccccc34)cc2CC(=O)N([C@@H](C)CO)C[C@H]1C` showed a viability index of 0.941 ± 0.2. The same measure, in the same setting: with `COc1ccccc1-c1ccc2c(c1)[C@H]1[C@H](CCN1S(=O)(=O)c1ccc(C)cc1)[C@@H](CO)N2` the figure was 0.811 ± 0.098.

`CCCNC(=O)N1CC(=O)N2[C@H](CO)[C@@H](c3ccc(C#Cc4cccc(OC)c4)cc3)[C@H]2C1` yielded a viability index under setting [1] of 0.936 ± 0.075. Still for that read-out and setting: with `N#C[C@@H]1[C@H](c2ccccc2C2=CCCCC2)[C@H](CO)N1C(=O)CN1CCOCC1` the figure was 1.17 ± 0.13; with `CC(C)CC#Cc1ccc([C@@H]2[C@@H](CO)N3CCCCN(C(=O)Nc4ccccc4)C[C@@H]23)cc1`, 1 ± 0.15; with `O=C(C[C@H]1CC[C@H](NS(=O)(=O)c2ccc(F)cc2)[C@@H](CO)O1)N1CCN(c2ccccc2)CC1`, 1.09 ± 0.13. Still for that read-out and setting: the figure for `COc1ccccc1C#Cc1ccc([C@H]2[C@@H](C#N)N(C(=O)C3CCC3)[C@H]2CO)cc1` is 0.846 ± 0.07. For the compound `CN1C(=O)c2cc(NC(=O)Nc3ccc(Cl)cc3)ccc2OC[C@@H]2O[C@H](CC(=O)NCCN3CCCCC3)CC[C@H]21`, under setting [1], the viability index was 0.955 ± 0.11. Same read-out and setting: the figure for `C[C@H](CO)N1C[C@H](C)[C@@H](CN(C)C(=O)c2ccccc2)Oc2ncc(C#Cc3ccccc3)cc2C1=O` is 0.963 ± 0.029; for `CO[C@@H]1CN(C)C(=O)c2cc(NC(=O)Nc3cccc(Cl)c3)ccc2OC[C@@H](C)N(C(=O)Nc2c(C)noc2C)C[C@H]1C` it is 1.052 ± 0.0092. On the same count and under the same terms, the figure for `CCCN(C)C[C@@H]1Oc2cc(/C=C/c3ccccc3)ccc2S(=O)(=O)N([C@@H](C)CO)C[C@H]1C` is 1.102 ± 0.0059; for `Cc1ccccc1S(=O)(=O)N1C[C@@H]2N[C@H](C1)[C@@H]2c1ccc(/C=C/c2ccccc2)cc1` it is 0.771 ± 0.028. On to `CO[C@H]1CN(C)C(=O)c2cc(NS(=O)(=O)CC(F)(F)F)ccc2OC[C@@H](C)NC[C@H]1C`, for which the viability index under setting [1] worked out at 1.07 ± 0.0046. `C[C@H](CO)N1C[C@H](C)[C@H](CN(C)C(=O)c2ccccc2)Oc2ncc(C#Cc3ccccc3)cc2C1=O`: the viability index under setting [1] came to 0.829 ± 0.086. Same read-out and setting: with `O=C(Cc1ccncc1)N1CC[C@@H]2[C@H]1c1cc(-c3ccccc3F)ccc1N[C@@H]2CO` the figure was 1.03 ± 0.046. `O=C(C[C@@H]1CC[C@@H]2[C@H](COC[C@H](O)CN2Cc2ccc(C(F)(F)F)cc2)O1)N1CCc2ccccc2C1`: the viability index under setting [1] was 1.078 ± 0.0039.
